Measurements reported in the supplement of paper PMC10849652.
About 8,800 targets were measured; listed, in parts, are those with a hit and a random draw of the rest. About 0.5% of all pairs of compound and target were hits.

The targets below were run with CC[C@@H]1C(=O)N(C)c2cnc(Nc3ccc(C(=O)NC4CCN(C)CC4)cc3OC)nc2N1C1CCCC1 (assay: log2 fold change, soluble protein after heating vs DMSO (PISA); higher = thermal stabilisation; K562 lysate, 10 uM; active = over 0.2 and 3.5 SD of the protein, either way, in both replicates (recomputed)).
Summary of the method: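 Following dounce homogenisation of K562 pellets in PBS pH 7.4 with 1 mM MgCl2, crude extract at 1 mg/mL protein was incubated for 30 min with 10 μM compound. Aliquots were then heated for 3 min over 48°C-58°C and pooled, NP-40 was added to 0.5% at 4°C, and soluble protein was recovered as the supernatant at 21,000xg for 90 min. Channel-sum-equalised TMTpro 16plex LC-MS/MS quantified this protein. Each value, from duplicates, is a log-two fold change in thermal stability relative to solvent controls.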

Sequence of UniProt Q9NZB8 (Q9NZB8 whole entry, looked up): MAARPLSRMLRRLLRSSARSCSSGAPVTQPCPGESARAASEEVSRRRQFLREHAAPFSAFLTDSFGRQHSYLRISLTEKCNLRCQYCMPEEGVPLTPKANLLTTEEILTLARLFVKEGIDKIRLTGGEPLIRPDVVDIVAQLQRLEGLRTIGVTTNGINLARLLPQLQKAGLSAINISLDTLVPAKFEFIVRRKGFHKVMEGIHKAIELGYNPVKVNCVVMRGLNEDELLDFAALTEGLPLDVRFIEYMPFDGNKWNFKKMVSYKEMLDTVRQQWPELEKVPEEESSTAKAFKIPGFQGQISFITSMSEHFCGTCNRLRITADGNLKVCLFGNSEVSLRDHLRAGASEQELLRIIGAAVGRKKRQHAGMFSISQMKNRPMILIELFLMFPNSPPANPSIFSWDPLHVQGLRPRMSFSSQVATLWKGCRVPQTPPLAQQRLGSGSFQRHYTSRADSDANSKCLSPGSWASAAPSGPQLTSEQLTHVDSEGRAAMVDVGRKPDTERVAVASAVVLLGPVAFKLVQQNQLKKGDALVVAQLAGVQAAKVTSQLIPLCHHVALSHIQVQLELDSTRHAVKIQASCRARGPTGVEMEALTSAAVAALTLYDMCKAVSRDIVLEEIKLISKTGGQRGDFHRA
Sequence of UniProt Q96II8 (Q96II8 whole entry, looked up): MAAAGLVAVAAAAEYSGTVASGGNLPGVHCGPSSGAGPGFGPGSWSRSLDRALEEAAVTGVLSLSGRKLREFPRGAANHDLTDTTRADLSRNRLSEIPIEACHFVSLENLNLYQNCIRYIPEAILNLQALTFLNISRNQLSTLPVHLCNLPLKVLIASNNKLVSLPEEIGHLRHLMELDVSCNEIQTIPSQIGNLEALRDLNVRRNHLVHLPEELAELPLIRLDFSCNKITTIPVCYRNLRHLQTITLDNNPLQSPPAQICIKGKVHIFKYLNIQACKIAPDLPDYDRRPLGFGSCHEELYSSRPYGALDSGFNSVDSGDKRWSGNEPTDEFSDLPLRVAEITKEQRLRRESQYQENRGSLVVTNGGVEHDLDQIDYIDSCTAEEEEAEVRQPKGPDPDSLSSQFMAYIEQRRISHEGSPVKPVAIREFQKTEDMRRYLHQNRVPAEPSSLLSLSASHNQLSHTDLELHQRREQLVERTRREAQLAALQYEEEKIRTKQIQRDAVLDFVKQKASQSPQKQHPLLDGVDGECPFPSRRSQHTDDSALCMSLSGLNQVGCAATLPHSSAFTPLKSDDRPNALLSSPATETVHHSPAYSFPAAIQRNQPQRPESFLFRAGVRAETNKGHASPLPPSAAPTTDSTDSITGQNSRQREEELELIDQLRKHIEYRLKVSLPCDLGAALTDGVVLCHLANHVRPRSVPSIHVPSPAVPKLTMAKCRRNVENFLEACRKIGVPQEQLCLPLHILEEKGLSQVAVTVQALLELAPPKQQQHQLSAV
Sequence of UniProt Q9BTE3 (Q9BTE3 whole entry, looked up): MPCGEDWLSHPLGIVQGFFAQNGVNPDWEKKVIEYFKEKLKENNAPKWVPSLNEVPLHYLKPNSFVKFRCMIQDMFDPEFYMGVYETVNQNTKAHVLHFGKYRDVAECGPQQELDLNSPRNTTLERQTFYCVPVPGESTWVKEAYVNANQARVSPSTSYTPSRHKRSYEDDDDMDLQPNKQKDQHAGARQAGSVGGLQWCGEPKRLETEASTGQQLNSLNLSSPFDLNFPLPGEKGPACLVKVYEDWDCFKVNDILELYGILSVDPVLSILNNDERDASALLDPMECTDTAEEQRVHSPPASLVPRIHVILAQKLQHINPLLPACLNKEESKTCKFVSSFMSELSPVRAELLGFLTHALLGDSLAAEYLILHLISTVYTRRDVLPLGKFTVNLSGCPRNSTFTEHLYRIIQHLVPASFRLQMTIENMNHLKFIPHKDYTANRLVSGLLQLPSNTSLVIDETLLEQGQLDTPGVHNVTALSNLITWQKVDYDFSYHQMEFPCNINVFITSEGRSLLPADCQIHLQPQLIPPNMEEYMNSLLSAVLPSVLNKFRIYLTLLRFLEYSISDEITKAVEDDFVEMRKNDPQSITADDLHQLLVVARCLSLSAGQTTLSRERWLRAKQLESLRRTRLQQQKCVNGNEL
Sequence of UniProt Q9BVC4 (Q9BVC4 whole entry, looked up): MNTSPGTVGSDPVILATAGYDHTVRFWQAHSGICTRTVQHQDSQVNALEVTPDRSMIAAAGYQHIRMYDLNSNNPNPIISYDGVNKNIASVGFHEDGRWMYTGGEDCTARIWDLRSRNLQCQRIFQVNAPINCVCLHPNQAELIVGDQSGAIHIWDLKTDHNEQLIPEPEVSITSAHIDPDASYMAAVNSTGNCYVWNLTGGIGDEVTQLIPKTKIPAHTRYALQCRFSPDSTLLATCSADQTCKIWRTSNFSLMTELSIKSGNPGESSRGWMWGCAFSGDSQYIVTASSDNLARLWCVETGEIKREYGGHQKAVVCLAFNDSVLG
Sequence of UniProt Q13163 (Q13163 whole entry, looked up): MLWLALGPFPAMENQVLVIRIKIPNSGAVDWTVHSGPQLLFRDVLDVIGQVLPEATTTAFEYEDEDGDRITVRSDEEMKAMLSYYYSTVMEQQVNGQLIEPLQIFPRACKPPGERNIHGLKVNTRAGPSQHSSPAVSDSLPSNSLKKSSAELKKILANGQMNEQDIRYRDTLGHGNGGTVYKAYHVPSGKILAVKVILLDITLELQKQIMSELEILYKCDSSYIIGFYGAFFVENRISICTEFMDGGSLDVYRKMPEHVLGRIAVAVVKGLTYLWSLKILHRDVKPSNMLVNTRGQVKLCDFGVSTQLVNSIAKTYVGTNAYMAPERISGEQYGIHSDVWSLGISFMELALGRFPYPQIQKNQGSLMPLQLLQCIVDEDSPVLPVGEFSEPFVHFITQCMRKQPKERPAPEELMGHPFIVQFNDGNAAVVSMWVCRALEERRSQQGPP
Sequence of UniProt O95819 (O95819 whole entry, looked up): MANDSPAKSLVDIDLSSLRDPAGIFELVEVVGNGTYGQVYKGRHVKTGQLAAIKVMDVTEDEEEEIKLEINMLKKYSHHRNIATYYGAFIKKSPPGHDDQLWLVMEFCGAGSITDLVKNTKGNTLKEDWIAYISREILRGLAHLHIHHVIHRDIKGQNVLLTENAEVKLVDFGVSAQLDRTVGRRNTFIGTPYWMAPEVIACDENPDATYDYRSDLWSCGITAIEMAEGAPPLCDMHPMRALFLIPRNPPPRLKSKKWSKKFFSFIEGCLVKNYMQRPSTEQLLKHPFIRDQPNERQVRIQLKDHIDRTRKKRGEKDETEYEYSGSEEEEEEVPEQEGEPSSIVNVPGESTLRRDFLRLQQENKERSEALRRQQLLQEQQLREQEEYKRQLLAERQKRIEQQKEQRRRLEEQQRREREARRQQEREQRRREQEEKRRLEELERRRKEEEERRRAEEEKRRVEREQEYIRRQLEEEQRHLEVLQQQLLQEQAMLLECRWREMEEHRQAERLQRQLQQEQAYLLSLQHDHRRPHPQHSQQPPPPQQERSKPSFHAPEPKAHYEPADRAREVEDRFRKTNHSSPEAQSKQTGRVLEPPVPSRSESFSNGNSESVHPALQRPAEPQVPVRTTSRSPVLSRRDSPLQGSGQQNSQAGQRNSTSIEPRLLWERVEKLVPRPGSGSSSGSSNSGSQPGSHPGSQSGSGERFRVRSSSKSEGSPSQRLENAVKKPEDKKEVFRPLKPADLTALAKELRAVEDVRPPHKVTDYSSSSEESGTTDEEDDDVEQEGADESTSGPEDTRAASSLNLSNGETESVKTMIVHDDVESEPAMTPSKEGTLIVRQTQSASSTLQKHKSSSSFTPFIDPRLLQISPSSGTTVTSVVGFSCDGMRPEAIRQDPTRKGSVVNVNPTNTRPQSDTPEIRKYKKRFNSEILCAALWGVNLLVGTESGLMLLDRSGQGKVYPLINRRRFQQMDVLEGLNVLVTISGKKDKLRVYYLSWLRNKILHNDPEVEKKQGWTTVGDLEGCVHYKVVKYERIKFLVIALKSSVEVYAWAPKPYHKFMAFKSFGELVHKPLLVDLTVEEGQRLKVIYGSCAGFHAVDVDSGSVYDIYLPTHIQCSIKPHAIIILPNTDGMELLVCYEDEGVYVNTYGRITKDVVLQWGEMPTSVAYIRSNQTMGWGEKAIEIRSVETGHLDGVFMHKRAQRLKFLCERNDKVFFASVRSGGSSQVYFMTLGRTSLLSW
Sequence of UniProt Q68D91 (Q68D91 whole entry, looked up): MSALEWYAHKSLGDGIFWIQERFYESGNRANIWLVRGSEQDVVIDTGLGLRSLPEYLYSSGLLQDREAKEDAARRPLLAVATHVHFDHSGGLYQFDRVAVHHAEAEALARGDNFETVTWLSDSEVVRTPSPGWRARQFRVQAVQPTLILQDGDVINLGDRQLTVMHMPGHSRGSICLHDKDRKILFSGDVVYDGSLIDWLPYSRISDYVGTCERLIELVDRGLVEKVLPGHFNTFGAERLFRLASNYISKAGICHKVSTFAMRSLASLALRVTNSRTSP
Sequence of UniProt Q07866 (Q07866 whole entry, looked up): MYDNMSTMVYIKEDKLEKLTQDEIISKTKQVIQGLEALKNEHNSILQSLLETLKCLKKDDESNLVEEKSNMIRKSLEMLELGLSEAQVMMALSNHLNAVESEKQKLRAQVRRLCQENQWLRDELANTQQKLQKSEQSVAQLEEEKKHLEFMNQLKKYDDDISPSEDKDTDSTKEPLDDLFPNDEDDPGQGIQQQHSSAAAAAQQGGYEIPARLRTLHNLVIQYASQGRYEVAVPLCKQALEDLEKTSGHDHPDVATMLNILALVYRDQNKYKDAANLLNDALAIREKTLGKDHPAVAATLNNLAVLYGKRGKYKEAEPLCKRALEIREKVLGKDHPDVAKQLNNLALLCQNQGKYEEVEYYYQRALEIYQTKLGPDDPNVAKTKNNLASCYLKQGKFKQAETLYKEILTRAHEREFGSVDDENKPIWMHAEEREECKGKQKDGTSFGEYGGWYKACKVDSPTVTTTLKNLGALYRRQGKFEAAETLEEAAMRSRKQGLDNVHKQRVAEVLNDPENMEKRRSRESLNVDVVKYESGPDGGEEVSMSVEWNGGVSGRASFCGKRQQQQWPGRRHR

log2 fold change, inactive:
MAP1S (UniProt Q66K74) -0.035
MON2 isoform 5 (UniProt Q7Z3U7) -0.029
LRPPRC (UniProt P42704) -0.141
LBR (UniProt Q14739) 0.014
MAPK14 (UniProt Q16539) -0.192
MLST8 (UniProt Q9BVC4) 0.026
MMS19 isoform 8 (UniProt Q96T76) -0.061
KNL1 (UniProt Q8NG31) -0.015
KLC1 isoform 6 (UniProt Q07866) 0.012
MICU1 isoform 3 (UniProt Q9BPX6) 0.002
MOCS1 isoform 8 (UniProt Q9NZB8) -0.043
KLHL36 (UniProt Q8N4N3) 0.077
MAP2K4 isoform 2 (UniProt P45985) -0.127
MED17 (UniProt Q9NVC6) -0.023
MAP2K5 (UniProt Q13163) -0.148
LRWD1 (UniProt Q9UFC0) -0.016
MCMBP (UniProt Q9BTE3) 0.006
MRPL15 (UniProt Q9P015) 0.024
MAST4 (UniProt O15021) -0.126
MBLAC2 (UniProt Q68D91) -0.042
KNSTRN (UniProt Q9Y448) 0.01
MAP4K4 isoform 3 (UniProt O95819) -0.071
MACROD1 (UniProt Q9BQ69) 0.033
MAPK9 (UniProt P45984) -0.063
LRRC40 (UniProt Q9H9A6) -0.024
MRPL10 isoform 2 (UniProt Q7Z7H8) 0.03
MICB, A0A140T979 0.223
LIG3 (UniProt P49916) -0.127
MAPKAPK3 (UniProt Q16644) -0.145
KIF2C (UniProt Q99661) -0.058
LRCH3 (UniProt Q96II8) -0.051
LYAR (UniProt Q9NX58) 0.005
MGST1 (UniProt P10620) 0.097
KLC4 isoform 3 (UniProt Q9NSK0) 0.038
MAPKAPK5 (UniProt Q8IW41) -0.009
MED10 (UniProt Q9BTT4) 0.133
LPIN1 isoform 7 (UniProt Q14693) -0.057
KIF21A isoform 5 (UniProt Q7Z4S6) -0.038
MAP2K1 (UniProt Q02750) -0.043
